hcDAF-12 act: H. contortus DAF-12 activation, primary screen | HEK293 hcDAF-12 lit1-tk-luc reporter, luminescence; 0% DMSO, 100% Δ7-dafachronic acid | activation, % at 6.8 µM | AID 652067 | hit rate 1.4% among 370,000;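 active = activation above the mean of all tested compounds plus 3 SD, cut at about 5.5% in these data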;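 note: 100% = response to 3 µM Δ7-dafachronic acid high control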
hgDAF-12 ag: agonists of H. glycines DAF-12 nuclear receptor; AID 687014; hit rate 1.8% among 370,000; HEK293 GAL4-hgDAF12 UAS-luciferase reporter, agonist luminescence; normalized to butyrate control; activation, % at 6.8 µM;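 active = activation above a cutoff set at the mean of all screened compounds plus 3 SD, cut at about 10% in these data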;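 note: 0% = DMSO wells and 100% = sodium butyrate wells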
DAX1 inh-1: inhibitors of human orphan nuclear receptor DAX1 (NR0B1); P51843; HEK293 Gal4-DAX1 luciferase reporter, luminescence; inhibition, % at 6.75 µM; hit rate 0.99% among 340,000; AID 504766;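 active = inhibition above the mean over all tested compounds plus 3 SD, cut at about 4.2% in these data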;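 note: 0% = DAX1-transfected cells with DMSO and 100% = empty-vector control cells with DMSO; inhibition shows as a rise in luminescence from relieved DAX1 repression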
Target sequence (P51843 207-470 limits assumed): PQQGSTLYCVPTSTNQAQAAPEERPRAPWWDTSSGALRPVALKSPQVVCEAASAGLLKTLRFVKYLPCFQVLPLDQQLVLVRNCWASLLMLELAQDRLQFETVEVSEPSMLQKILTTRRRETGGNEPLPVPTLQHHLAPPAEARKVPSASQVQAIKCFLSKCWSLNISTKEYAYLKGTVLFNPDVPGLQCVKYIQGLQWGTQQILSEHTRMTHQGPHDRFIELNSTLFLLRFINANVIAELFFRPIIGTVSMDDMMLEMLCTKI
DAX1 inh-2: DAX1 (NR0B1) inhibition, primary screen | hit rate 1.1% among 370,000 | inhibition, % at 6.8 µM | AID 652010 | HEK293T StAR-luciferase reporter, SF-1/DAX-1 repression relief;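 active = inhibition above the mean over all tested compounds plus 3 SD, cut at about 3.6% in these data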;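 note: 0% = DAX-1 cells with DMSO and 100% = cells lacking DAX-1 with DMSO; higher inhibition means more luminescence from relief of DAX-1 repression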
ssDAF12 agonist: activators of S. stercoralis DAF-12 nuclear receptor; HEK293 ssDAF-12/GRIP1 lit1-tk-luc reporter, luminescence; % of 3 µM dafachronic acid response; activation, % at 6.8 µM; hit rate 1% among 370,000;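 active = activation above the mean over all tested compounds plus 3 SD, cut at about 0.9% in these data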;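 note: 0% = DMSO-only wells and 100% = 3 µM delta7-dafachronic acid wells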
The depositor's hits bear a star; / = not tested or not shown. Rows were chosen to be rich in hits. Some 4.1% of all compounds tested hit in one or more screens of this group.

SMILES | hcDAF-12 act | hgDAF-12 ag | DAX1 inh-1 | DAX1 inh-2 | ssDAF12 agonist
Clc1ccc2nc(CSc3nncn3-c3ccccc3)cn2c1 | -2 | -1 | 0 | 0 | -2
CCOC(=O)[C@@]12CCCC=C1N(CCc1ccc(Cl)cc1)C(=O)[C@H]2CC(=O)NCc1cccc(C(F)(F)F)c1 | -2 | 4 | / | -1 | -2
CCCc1cc(=O)oc2c3c(cc(OCC(=O)N4CCC[C@H]4C(=O)O)c12)OC(C)(C)CC3 | 1 | 1 | 4.5* | 0 | -1
Cc1cccc(C(=O)Nc2cccc(OC(=O)c3cccc(C)c3)c2)c1 | 4 | 13* | 2 | 1 | 0
CC(=O)NCCC(=O)Nc1nc(-c2c[nH]c3ccccc23)cs1 | 5 | 5 | 3 | 0 | 0
O=C(Nc1nc2ccc(F)cc2s1)c1ccc(N2CCCC2=O)cc1 | 0 | 4 | 1 | 4.2* | -1
Cc1ccccc1NC(=O)NCCCN1CCCC1=O | 0 | -1 | 0 | 2 | -1
O=C1NC(c2cccc([N+](=O)[O-])c2)Oc2ccccc21 (stereo unspecified) | 1 | -1 | 0 | 0 | 0
O=C(COc1ncnc2cc(Cl)ccc12)c1ccc2c(c1)OCCO2 | 2 | 2 | 4.8* | 1 | 0
Cc1ccc(C(=O)N2CCCC(Nc3ccc(F)cc3)C2)cc1C (stereo unspecified) | -1 | -2 | 1 | -1 | -1
O=C(N/N=C/c1ccccc1C(F)(F)F)c1ccc(O)cc1 | 1 | 7 | 5.0* | 2 | 0
Cc1oc2c(C)c3oc(=O)c(CCC(=O)NCCCN4CCOCC4)c(C)c3cc2c1C | -2 | -2 | 6.7* | 0 | 0
COc1cccc(NC(=O)COC(=O)c2sccc2C)c1 | 6.4* | 13* | 6.2* | 3.7* | 0
CCc1nnc(NC(=O)/C=C/c2ccco2)s1 | 1 | 7 | 0 | 1 | -1
CCC(=O)Oc1ccc2oc(=O)cc(C)c2c1 | 1 | 6 | 0 | 0 | -1
CC(C)c1ccc(-c2nnc(N)s2)cc1 | 6.0* | 11* | 4 | 2 | 0
CC(=O)Nc1cc2c(cc1Cl)-c1ccc(F)cc1C2O (stereo unspecified) | 4 | 4 | 1 | 2 | 1.5*
O=C(NC1CC1)C1=C[C@H](c2ccc3c(c2)OCO3)C[C@H](OCc2ccc(CO)cc2)O1 | -1 | 11* | 2 | 0 | 0
OCCCNc1ncnc2c1ncn2[C@H]1CN(Cc2ccc3c(c2)OCO3)C[C@@H](CO)O1 | 6.3* | -1 | / | 0 | -1
O=C(CC1C[C@H](C(=O)N2CCOCC2)[C@@]2(CCC3CCCC3)c3[nH]c4ccccc4c3CCN2C1=O)NCCC1=CCCCC1 (stereo partly specified) | 1 | 0 | 0 | 3 | 0
CC(Cn1cncn1)C(=O)N1CCN(S(=O)(=O)c2ccc(Cl)cc2)CC1 (stereo unspecified) | -1 | -1 | 0 | 0 | -2
CCOC(=O)CSc1nc(CC)nc2ccccc12 | 0 | 1 | 0 | 0 | -2
Cc1cc(OCC(=O)NC(C)C)cc(C)c1Br | -1 | -2 | 4.4* | 0 | -1
COCCN(C(=S)Nc1cccc(C)c1C)C(C)c1ccco1 (stereo unspecified) | -1 | 1 | 8.3* | 1 | -1
N#Cc1ccc(C=NN2CCCCCC2)cc1 | 1 | 8 | 2 | 3.8* | 0
SMILES | hcDAF-12 act | hgDAF-12 ag | DAX1 inh-1 | DAX1 inh-2 | ssDAF12 agonist
O=S1(=O)c2ccc(Br)cc2OC[C@@H](c2ccccc2)N1Cc1cn(CCC2OCCO2)nn1 | -2 | 0 | / | -2 | -1
Cc1ccc(C)c(OCc2ccc(C(=O)Nc3ccc([N+](=O)[O-])cn3)o2)c1 | -3 | -4 | -1 | -4 | -1
CS(=O)(=O)c1ccc(NC(=O)CCCc2nc3ccccc3c(=O)[nH]2)cc1 | 0 | 5 | 1 | 0 | -1
Cc1ccc(NC(=O)Cc2cccc(OC(F)(F)F)c2)c(S(=O)(=O)N2CCOCC2)c1 | 0 | 3 | / | 0 | -2
COCCOC(=O)C1=C(N)OC2=C(C(=O)CC(C)(C)C2)C1c1ccncc1 (stereo unspecified) | -1 | -1 | 5.3* | 0 | -2
CCOC(=O)C1CCN(C(=O)c2cc3c(=O)n4cccc(C)c4nc3s2)CC1 | 6.5* | 1 | -1 | 0 | 0
O=C(c1cc(Cl)ccc1F)N1CCCC(c2nc(-c3cccs3)no2)C1 (stereo unspecified) | -1 | 3 | / | 0 | -1
COC(=O)C1CN(Cc2cn(Cc3ccc(C)cc3)nn2)CCS(=O)(=O)N1Cc1ccc(OC)cc1 (stereo unspecified) | -4 | 3 | / | -1 | -1
COc1ccccc1CNC(=O)c1ccc(NC2=NC3CS(=O)(=O)CC3S2)cc1 (stereo unspecified) | 1 | 10* | 0 | 0 | -1
COC(=O)[C@]12C[C@H](CC(=O)N3CCCCC3)C(=O)N(CCc3ccc(OC)c(OC)c3)C1=C[C@H](C1CCCC1)O[C@@H]2C | -2 | 0 | / | 0 | -2
O=C(CSc1ncnc2ccccc12)c1ccc2c(c1)OCCO2 | -1 | 5 | -2 | 0 | -1
Cc1ccc(-c2cnc3cccnn23)cc1F | 1 | 9 | / | 3 | -1
C[N+](C)(C)CCNC(=O)c1ccccc1 | -1 | -1 | / | 4.1* | -1
COC(=O)C1=CC(=O)C=C(OC)[C@@]12Oc1cc(C)cc(OC)c1C2=O | -2 | -9 | / | -1 | -2
O=C(NCCc1ccc(F)cc1)N[C@@H](Cc1ccccc1)C(=O)O | 2 | 1 | 1 | 0 | -1
Cn1c(=O)c2c(nc(NCC(O)CO)n2CCc2ccccc2)n(C)c1=O (stereo unspecified) | 1 | 2 | 5.4* | 0 | -1
O=C(NCc1ccccn1)c1ccc(OC2CCN(Cc3cccs3)CC2)cc1 | -1 | 0 | 0 | 0 | -1
CCCc1cc(C(=O)NCCc2ccccc2)no1 | 4 | 11* | 0 | 4 | -1
CC(C)C[C@H](NC(C)(C)C(=O)NC1CCCCC1)C(=O)NCCc1c[nH]c2ccccc12 | 0 | 6 | / | / | -1
CCOc1ccc(-n2c(COc3ccccc3)nnc2SCC(=O)Nc2ccc(OCc3ccccc3)cc2)cc1 | 0 | 2 | / | 0 | -1
COCCCNc1nccn2ccnc12 | -1 | 0 | / | 0 | -1

Screens (PubChem BioAssay)
